In the library only some 19% were active in any assay of this set; here they are far more common.
DT40 TDP1 no CPT – qHTS for Inhibitors of human tyrosyl-DNA phosphodiesterase 1 (TDP1): qHTS in cells in absence of CPT | AID 686978, 2013 | hit rate 15% among 420,000 | Potency, µM (titrated, usually from 46.2 µM), actives largely listed as inhibitors | DT40 Tdp1-/- hTDP1 cells, no CPT, ATP luminescence, 48 h; further: nearly all actives have a fitted effect of over 55% in size
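A cellular qHTS used chicken DT40 cells lacking endogenous Tdp1 but carrying stably transfected human TDP1. Compounds were applied without camptothecin, and cell growth kinetics were judged by ATP-dependent luminescence after ≥48 hr.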
HT1080-NT tox – kills 2HG-producing HT-1080-NT fibrosarcoma cells; HT-1080-NT fibrosarcoma viability, CellTiter-Glo ATP luminescence, 48 h; Potency, µM (doses to about 46.1 µM), hits mostly cytotoxic; hit rate 1.6% among 360,000;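 further: NT is the 2HG producing partner of a matched IDH1 knockdown line; nearly all actives have a fitted effect of over 55% in size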
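750 cells/well, RPMI + 5% FBS; 2 h settle, compound pin-transfer, 48 h at 37 degrees C. CellTiter-Glo 10 min RT, luminescence. Normalized to DMSO and media-only wells.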
KB-3-1 cytotox – KB-3-1 parental cell cytotoxicity. KB-3-1 viability, CellTiter-Glo ATP luminescence, 72 h. Potency, µM (top dose mostly 46.1 µM), hits mostly cytotoxic. hit rate 1.4% among 400,000. AID 1347075; further: nearly all actives have a fitted effect of over 60% in size
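Cytotoxicity in the drug-sensitive parental line KB-3-1 was scored as loss of CellTiter-Glo luminescence following 72 h incubation with compound. Values come from curve fitting of normalized concentration-response data.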
KB-V1 MDR tox – KB-V1 MDR subline cytotoxicity; Potency, µM (series often up to 46.1 µM), hits mostly cytotoxic; AID 1347076; KB-V1 MDR cells viability, CellTiter-Glo, 72 h; hit rate 3.4% among 400,000; further: nearly all actives have a fitted effect of over 60% in size
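qHTS viability screen in drug-selected KB-V1 MDR cells: 72 h compound treatment at 37 degrees C, ATP luminescence end point.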
HT1080 IDH1KD tx – toxicity to HT-1080 IDH1 knockdown cells (counter line) | hit rate 2% among 360,000 | HT-1080 IDH1 knockdown viability, ATP luminescence, 48 h | Potency, µM (top dose mostly 46.1 µM), hits mostly cytotoxic
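Using the IDH1-knockdown HT-1080 line run in the same batch and compound series as the NT line, viability after 48 h at 37 °C was determined by CellTiter-Glo luminescence and expressed as % activity.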
DT40 TDP1 CPT – growth inhibition of DT40 Tdp1-/-;hTDP1 cells with camptothecin (screen for TDP1 inhibitors); chicken DT40 Tdp1-/-;hTDP1 cells + 20 nM CPT, ATP luminescence, 48 h; Potency, µM (titrated, usually from 46.2 µM), most hits filed as inhibitors; hit rate 12% among 420,000; further: nearly all actives have a fitted effect of over 55% in size
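Cell growth measured by CellTiter-Glo luminescence after a minimum 48 h, 37 C compound exposure with 20 nM CPT in Tdp1-knockout DT40 cells stably expressing hTDP1, seeded 400/well; qHTS titration format.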
Numbers stand for hits; 0 = inactive; ? = inconclusive; - = no result shown; ! = repeats disagree; [ ] = another dose, or the depositor's remark. The call rests on the fitted dose curve; in most records, active means well fitted curve in the direction sought with a large enough effect; inconclusive means small, poorly fitted or top-dose-only effect, or another doubt; inactive means no such curve, though single readings can be large; an effect the other way counts as inactive or inconclusive.

SMILES	DT40 TDP1 no CPT	HT1080-NT tox	KB-3-1 cytotox	KB-V1 MDR tox	HT1080 IDH1KD tx	DT40 TDP1 CPT
COc1cc2c(cc1OC)C(COc1ccccc1OC)N(C(=O)CC(C)C)CC2 (stereo not given)	18µM	-	0	?	-	?
Cc1sc2c3ccsc3ccc2[n+]1C	16.4µM	0	0	0	0	13µM
NS(=O)(=O)c1ccc(Oc2ccc(S(N)(=O)=O)cc2)cc1	0	0	0	0	0	0
O=C(NCC1CCCO1)/C(=C/c1ccccc1F)NC(=O)c1ccccc1 (stereo not given)	0	0	0	0	0	0
COc1ccccc1-c1csc(C(C)(O)c2cccc(F)c2)n1 (stereo not given)	16µM	0	0	0	?	13µM
Cc1cc(N(C)C)cc(C)c1/C=C/c1cc[n+](C)c2ccccc12	0.56µM	-	4.6µM	0	-	0.56µM
CN(C)c1nccc(Nc2ccccc2)c1C#N	21µM	0	0	0	0[9.24 µM]	?
CCC1CN(CC(=O)NCc2ccc3c(c2)OCO3)Cc2ccc(Cl)cc2O1 (stereo not given)	0	-	-	-	-	0[9.04 µM]
CCOC(=O)c1c(-c2cc(OC)c(OC)c(OC)c2)csc1N	?	0	?	?	?	23.1µM
COc1ccc(Cn2ccc3nc(C)c(C(=O)N4CCN(c5ccc(F)cc5)CC4)cc3c2=O)cc1	15µM	-	0	0	-	23µM
Cc1cc(OC(C)C(=O)Nc2ccccc2C(=O)N2CCCC2)ccc1Cl (stereo not given)	?	0	0	0	0	?
COc1cc2c(NC3CCN(C)CC3)nc(N3CCCN(C)CC3)nc2cc1O	0	0	-	-	0	0
CC(=O)c1ccccc1NC(=O)COC(=O)CCC1CCCC1	0	0[9.24 µM]	0	0	0	0
O=C(O)CC1COc2ccccc2N1C(=O)c1ccccc1Cl (stereo not given)	0	0	0	0	0	0
CCOc1ccc(C(=O)C[n+]2cccc3cc(C)ccc32)cc1	?	0	?	0	0	?
C=CCNC(=O)N1CCCC(N2CCN(c3ccccc3OC)CC2)C1 (stereo not given)	0	0	0	0	0	0
CC1CCc2nc3ncn(Cc4ccccc4C#N)c(=O)c3cc2C1 (stereo not given)	?	-	0	0	-	?
O=C(Nc1nc(-c2ccccc2)cs1)Nc1ccc(F)cc1F	9.2µM	?	0	?	?	9.2µM
COc1cc(OC)c(OC)cc1/C=N/Nc1ncnc2c1[nH]c1ccccc12	?	0	0	?	0	0
COc1ccc(Cc2noc(CN3CCC(c4ccncc4)CC3)n2)cc1OC	23.1µM	0	?	18.4µM	?	20.6µM
CCOc1ccc(NCc2cc3cc(OC)ccc3[nH]c2=O)cc1	20.6µM	0	0	0	0	5.8µM
COc1cc(CC(=O)OCC(=O)c2ccc3c(c2)OCCO3)cc(OC)c1OC	1.3µM	1.6µM	1µM	0.73µM	1.5µM	1.3µM
C[C@@H]1COC(=O)[C@@H](CC(=O)OC(C)(C)C)C/C=C\C[C@@H](CC(=O)N[C@H](CO)Cc2ccccc2)C(=O)N1	0	0	0	0	0	0
COc1ccc(/C=C/C(=O)N(C(C)C)C(C)C)cc1Br	13µM	0	0	0	?	?
Cc1cc(Cl)ccc1OCC(=O)NCCOc1nc(N2CCOCC2)nc(N2CCOCC2)n1	20.6µM	0	0	?	0	?
SMILES	DT40 TDP1 no CPT	HT1080-NT tox	KB-3-1 cytotox	KB-V1 MDR tox	HT1080 IDH1KD tx	DT40 TDP1 CPT
CCCCC(=O)/C=C/n1c(=S)oc2ccccc21	4.1µM	10µM	?	?	3.7µM	5.2µM
COc1ccc(OC)c(NC(=O)CN(Cc2ccc(F)cc2)C2CCCCC2)c1	16µM	?	16µM	?	?	?
CCSc1nnc2c(n1)OC(C)(C)Nc1ccccc1-2	?	0	0	0	0[9.24 µM]	0
COc1cccc(/C=N/NC(=O)c2cccc([N+](=O)[O-])c2)c1OS(=O)(=O)c1ccccc1	16µM	0	0	10µM	0	?
Cc1ccc(-c2nc3c4ccccc4ccn3c2Cc2cccc(Cl)c2)cc1	?	?	0	0	?	?
Oc1ccc(Br)c(CN2CCN(c3ncc(Cc4ccccc4)cn3)CC2)c1	?	?	20.6µM	18.4µM	?	?
COc1cccc(-c2nc(=S)c3c(n2Cc2ccco2)CCCC3)c1	?	?	0	0	?	16.4µM
COc1ccc(/C=C/C(=O)Nc2cccc(S(=O)(=O)NC3=NCCCCC3)c2)cc1	23µM	0	?	?	0	?
Cc1ccccc1-c1nn(-c2ccc(F)cc2F)cc1CNCC(C)O (stereo not given)	?	0	0	0	0	0
CC(C)C(=O)NC(=S)Nc1ccc(CN2CCOCC2)cc1	0	0	0	?	0	0
Cc1nn(-c2ccccc2)c2c1/C(=N/O)CC(C)(C)C2	0	0	0	16µM	0	0
Cc1ccc(C)c(NC(=O)c2cc(-c3cccnc3)nc3ccccc23)c1	?	0	0	0	0	?
Cc1cc[n+](CCC2CCCCC2)c2ccccc12	0.89µM	-	2.1µM	0	-	1.3µM
CC(=O)c1cc(C)ccc1OC(=O)c1ccco1	0	0	0	0	0	0
O=C(c1ccc2c(c1)OCO2)N1CCOc2ccc(CN3CCC(Oc4cccnc4)CC3)cc2C1	0	-	-	-	-	0[9.04 µM]
COc1ccc(C2=CC(=O)OC(C)(c3ccccc3)O2)cc1 (stereo not given)	?	0	0	16µM	0	?
O=C(OCc1ccccc1)N1CCC2CC1c1ccc(N3CCOCC3)cc12 (stereo not given)	?	0	0	0	0	?
COc1ccc(C2=C(Nc3ccccc3)c3ccccc3C2=O)cc1	?	0	0	0	0	0
COC(=O)c1ccc2nc(C3CCCCC3)c(Cc3ccccc3C(F)(F)F)n2c1	?	?	0	?	?	?
O=C(Nc1ccccc1N1CCCCC1)c1ccc(-c2cc(Cl)ccc2Cl)o1	0	0	0	0	0	0
COc1ccc(CNC(=O)c2cc(C)nn2-c2ccccc2)cc1	0	0	0	0	0	0
CCOCCCNC(=O)CN1CCN(Cc2ccc(Cl)cc2)C1=O	0	0	0	0	0	0

Screening results from PubChem.
